Source: PubChem BioAssay (EPA / NIEHS)
Records with an inconclusive call do not appear. Calls of active or inactive are those of the source. Rule for the calls, unless noted: active = hit-call score of the fitted dose curve at least 0.9, where 1 is the maximum; inconclusive = response in the unintended direction; inactive = score below 0.9.

Tests used:
[1] = ATG_VDRE_CIS: Attagene CIS-FACTORIAL HepG2 Assay for human Vitamin D Receptor Element (VDRE) (AID 2282968; active = hit-call score of the fitted dose curve at least 0.9, where 1 is the maximum; inactive = score below 0.9); details: HepG2 VDRE cis-reporter transcription, actives raise or lower the signal
Method in brief: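 Reporter mRNA induction, quantified by capillary electrophoresis of fluorescently labelled RT-PCR products, was read 24 h after dosing HepG2 cells carrying transiently transfected cis-regulated reporter units; gain or loss relative to DMSO.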

[2] = molecular target: Steroid hormone receptor ERR1 (Homo sapiens) (UniProt P11474); assay: ATG_ERRa_TRANS: Attagene TRANS-FACTORIAL HepG2 Assay for human Estrogen-Related Receptor alpha (ERRa) (AID 2282971); details: HepG2 Attagene TRANS reporter, ERRa transactivation
Method in brief: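 HepG2 cells were transiently transfected with multiple GAL4-UAS reporter units, then dosed with compound for 24 h. Total RNA was reverse-transcribed, reporter cDNA PCR-amplified and fluorescently labelled, and fragments resolved by capillary electrophoresis; induction was compared with DMSO.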

[3] = molecular target: X-box-binding protein 1 (Homo sapiens) (UniProt P17861); assay: ATG_Xbp1_CIS: Attagene CIS-FACTORIAL HepG2 Assay for human X-box Binding Protein 1 (XBP1) (AID 2282972; active = hit-call score of the fitted dose curve at least 0.9, where 1 is the maximum; inactive = score below 0.9); details: HepG2 XBP1 cis-element reporter, Attagene multiplex; actives raise or lower the signal
Method in brief: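 HepG2 cells transiently transfected with cis-regulated multiple reporter transcription units; endogenous transcription factor activity measured 24 hours after chemical dosing. Reporter mRNA quantified by RT-PCR, 6-FAM primer extension, HpaI digestion and capillary electrophoresis; bidirectional fitting versus DMSO.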

[4] = molecular target: Estrogen-related receptor gamma (Homo sapiens) (UniProt P62508); assay: ATG_ERRg_TRANS: Attagene TRANS-FACTORIAL HepG2 Assay for human Estrogen-Related Receptor gamma (ERRg) (AID 2282977); details: HepG2 Attagene TRANS reporter, ERRg transactivation;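 note: hits increase reporter signal over DMSO so potencies reflect activators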
Method in brief: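 HepG2 cells transiently transfected with multiplexed GAL4-UAS reporter units driven by chimeric NR-Gal4 proteins; 24 h exposure. Reporter mRNA quantified by RT-PCR, fluorescent labelling, HpaI digestion and capillary electrophoresis; gain of signal vs DMSO.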

[5] = molecular target: Bile acid receptor (Homo sapiens) (UniProt Q96RI1); assay: ATG_FXR_TRANS: Attagene TRANS-FACTORIAL HepG2 Assay for Farnesoid X Receptor (FXR) (AID 2282979); details: HepG2 Attagene TRANS FXR-GAL4 reporter transcription;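 note: hits raise reporter mRNA above DMSO so AC50 marks FXR activation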
Method in brief: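 Chimeric FXR-GAL4 activity in transiently transfected human HepG2 liver cells is scored as induction of reporter mRNA after 24 h of dosing. Detection uses RT-PCR with fluorescent labelling and capillary electrophoresis, with DMSO serving as baseline.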

[6] = molecular target: Transcriptional activator Myb (Homo sapiens) (UniProt P10242); assay: ATG_Myb_CIS: Attagene CIS-FACTORIAL HepG2 Assay for human Myeloblastosis (Myb) Proto-Oncogene Transcription Factor (AID 2282986; active = hit-call score of the fitted dose curve at least 0.9, where 1 is the maximum; inactive = score below 0.9); details: HepG2 Attagene CIS-FACTORIAL Myb reporter transcription; actives raise or lower the signal
Method in brief: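 Steps: transfect HepG2 with cis-regulated reporter units; dose with chemical for 24 h; isolate RNA, reverse-transcribe, PCR-amplify and FAM-label reporter sequences; digest with HpaI; resolve by capillary electrophoresis. Activity fitted in both directions relative to DMSO.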

[7] = molecular target: Nuclear respiratory factor 1 (Homo sapiens) (UniProt Q16656); assay: ATG_NRF1_CIS: Attagene CIS-FACTORIAL HepG2 Assay for human Nuclear Respiratory Factor 1 (NRF1) Orphan Gene (AID 2282987; active = hit-call score of the fitted dose curve at least 0.9, where 1 is the maximum; inactive = score below 0.9); details: HepG2 NRF1 cis-element reporter, Attagene multiplex; actives raise or lower the signal
Method in brief: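 Fluorescence intensity of labelled reporter cDNA fragments, resolved by capillary electrophoresis, served as readout for NRF1 cis-element activity. Transiently transfected HepG2 cells were dosed for 24 hours; activity in either direction was fitted against DMSO negative control.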

[8] = molecular target: Nuclear receptor subfamily 1 group I member 3 (Homo sapiens) (UniProt Q14994); assay: ATG_CAR_TRANS: Attagene TRANS-FACTORIAL HepG2 Assay for human Constitutive Androstane Receptor (CAR) (AID 2282969); details: HepG2 Attagene TRANS-FACTORIAL CAR reporter;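 note: activators raise reporter mRNA above DMSO so AC50 marks induction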
Method in brief: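 Readout is reporter mRNA induction, quantified by fluorescent primer extension and capillary electrophoresis after RT-PCR. Cells were HepG2 transiently carrying chimeric NR-Gal4 constructs with GAL4-UAS reporters, treated for 24 h; activity scored upward from DMSO.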

[9] = molecular target: Oxysterols receptor LXR-beta (Homo sapiens) (UniProt P55055); assay: ATG_LXRb_TRANS: Attagene TRANS-FACTORIAL HepG2 Assay for human Liver X Receptor beta (LXRb) (AID 2282981); details: HepG2 Attagene TRANS GAL4-LXRb reporter, mRNA
Method in brief: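 Transient transfection HepG2 (multiplexed RTUs, GAL4-UAS); NR-Gal4 chimera; 24 h exposure; RNA → RT-PCR → 6-FAM primer extension → HpaI → CE; increase vs DMSO.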

[10] = ATG_M_32_TRANS: Attagene TRANS-FACTORIAL HepG2 Assay for M32 Transcription Factor (Internal Marker) (AID 2282984); details: HepG2 Attagene TRANS M32 internal marker reporter
Method in brief: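 Measures reporter mRNA induction in human HepG2 liver cells after 24 h chemical treatment. Transcripts from transiently transfected GAL4-UAS reporter units are amplified, fluorescently labelled and sized by capillary electrophoresis; gain of signal relative to DMSO.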

[11] = ATG_M_19_TRANS: Attagene TRANS-FACTORIAL HepG2 Assay for M19 Transcription Factor (Internal Marker) (AID 2282974); details: HepG2 Attagene TRANS-FACTORIAL M19 internal marker reporter
Method in brief: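 Cells: human HepG2, transiently transfected with multiplexed reporter transcription units. Exposure: 24 h. Detection: RT-PCR of reporter mRNA with capillary electrophoresis. Analysis: gain-of-signal vs DMSO.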

[12] = ATG_Hpa5_TRANS: Attagene TRANS-FACTORIAL HepG2 Assay for human GAL4-Hpa5 Hepatocyte Transcription Factor Basal Promoter (AID 2282975); details: HepG2 Attagene GAL4-Hpa5 transcription reporter;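 note: hits are increases in reporter mRNA over DMSO baseline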
Method in brief: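 Basal-promoter GAL4 background control within the HepG2 trans-factorial panel of transiently transfected reporter units. Reporter mRNA is measured 24 h after dosing by RT-PCR and capillary electrophoresis, fitted for gain of signal versus DMSO.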

[13] = molecular target: Hepatocyte nuclear factor 4-alpha (Homo sapiens) (UniProt P41235); assay: ATG_HNF4a_TRANS: Attagene TRANS-FACTORIAL HepG2 Assay for human Hepatocyte Nuclear Factor 4 alpha (HNF4a) (AID 2282982); details: HepG2 HNF4a transactivation reporter, mRNA readout
Method in brief: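 Readout is fluorescent reporter-transcript fragments resolved by capillary electrophoresis after RT-PCR from HepG2 cells dosed for 24 h. Cells carried transfected GAL4-UAS reporter constructs measuring exogenous NR-GAL4 chimera activity; DMSO served as baseline.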

[14] = molecular target: Glucocorticoid receptor (Homo sapiens) (UniProt P04150); assay: ATG_GR_TRANS: Attagene TRANS-FACTORIAL HepG2 Assay for human Glucocorticoid Receptor (GR) (AID 2282978); details: HepG2 Attagene TRANS GR reporter, mRNA transcription;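 note: activators score as hits since higher reporter transcript over DMSO is fitted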
Method in brief: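 In this trans-factorial format, exogenous NR-GAL4 chimeric proteins in transfected HepG2 cells regulate GAL4-UAS reporter transcription. After 24 h treatment, reporter mRNA induction relative to DMSO is read by RT-PCR and capillary electrophoresis.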

[15] = molecular target: Oxysterols receptor LXR-alpha (Homo sapiens) (UniProt Q13133); assay: ATG_LXRa_TRANS: Attagene TRANS-FACTORIAL HepG2 Assay for human Liver X Receptor alpha (LXRa) (AID 2282980); details: HepG2 Attagene TRANS reporter, LXRa transactivation
Method in brief: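 Transient HepG2 transfectants, 24 h dosing, RT-PCR/CE mRNA reporter quantitation; gain-of-signal vs DMSO.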

[16] = ATG_M_06_TRANS: Attagene TRANS-FACTORIAL HepG2 Assay for M06 Transcription Factor (Internal Marker) (AID 2282983); details: HepG2 Attagene TRANS M06 internal marker reporter;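 note: reporter transcript level by RT-PCR then capillary electrophoresis fluorescence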
Method in brief: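 Measured by capillary electrophoresis of fluorescently labelled RT-PCR products, this endpoint reflects reporter mRNA in HepG2 cells harbouring exogenous NR-GAL4 reporter constructs after 24 h exposure, with DMSO as baseline.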

[17] = molecular target: Nuclear receptor subfamily 4 group A member 2 (Homo sapiens) (UniProt P43354); assay: ATG_NURR1_TRANS: Attagene TRANS-FACTORIAL HepG2 Assay for human Nuclear Receptor Related Protein 1 (NURR1) (AID 2282985); details: HepG2 Attagene TRANS reporter, mRNA readout
Method in brief: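 Transient transfection of HepG2, human liver cells, with multiple GAL4-UAS reporter transcription units. Cells dosed 24 h, RNA isolated, reverse-transcribed, PCR-amplified, FAM-labelled, HpaI-digested, sized by capillary electrophoresis. DMSO served as negative control.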

[18] = molecular target: Androgen receptor (Homo sapiens) (UniProt P10275); assay: ATG_AR_TRANS: Attagene TRANS-FACTORIAL HepG2 Assay for human Androgen Receptor (AR) (AID 2282973); details: HepG2 Attagene TRANS-FACTORIAL AR reporter transcription
Method in brief: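 Transfected HepG2, 24 h treatment, chimeric NR-Gal4 driving GAL4-UAS reporters. mRNA induction by RT-PCR/capillary electrophoresis fluorescence; DMSO as negative control and baseline.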

Measured: AC50

Hepatocyte nuclear factor 4-alpha (Homo sapiens), sequence (P41235 whole entry, looked up, the tested form may be a part): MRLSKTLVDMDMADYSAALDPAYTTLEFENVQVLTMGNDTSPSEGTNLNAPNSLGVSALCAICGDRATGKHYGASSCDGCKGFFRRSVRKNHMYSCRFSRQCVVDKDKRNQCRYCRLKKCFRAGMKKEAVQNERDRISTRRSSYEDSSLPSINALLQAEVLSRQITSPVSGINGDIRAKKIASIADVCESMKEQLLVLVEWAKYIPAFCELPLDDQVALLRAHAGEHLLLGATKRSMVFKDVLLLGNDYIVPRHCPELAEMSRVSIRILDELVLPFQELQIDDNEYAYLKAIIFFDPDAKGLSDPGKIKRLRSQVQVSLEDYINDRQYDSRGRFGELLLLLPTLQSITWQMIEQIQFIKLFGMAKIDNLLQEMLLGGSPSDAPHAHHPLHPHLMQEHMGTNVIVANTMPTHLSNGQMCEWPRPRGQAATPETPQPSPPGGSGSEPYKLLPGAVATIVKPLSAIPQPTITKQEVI
Transcriptional activator Myb (Homo sapiens), sequence (P10242 whole entry, looked up): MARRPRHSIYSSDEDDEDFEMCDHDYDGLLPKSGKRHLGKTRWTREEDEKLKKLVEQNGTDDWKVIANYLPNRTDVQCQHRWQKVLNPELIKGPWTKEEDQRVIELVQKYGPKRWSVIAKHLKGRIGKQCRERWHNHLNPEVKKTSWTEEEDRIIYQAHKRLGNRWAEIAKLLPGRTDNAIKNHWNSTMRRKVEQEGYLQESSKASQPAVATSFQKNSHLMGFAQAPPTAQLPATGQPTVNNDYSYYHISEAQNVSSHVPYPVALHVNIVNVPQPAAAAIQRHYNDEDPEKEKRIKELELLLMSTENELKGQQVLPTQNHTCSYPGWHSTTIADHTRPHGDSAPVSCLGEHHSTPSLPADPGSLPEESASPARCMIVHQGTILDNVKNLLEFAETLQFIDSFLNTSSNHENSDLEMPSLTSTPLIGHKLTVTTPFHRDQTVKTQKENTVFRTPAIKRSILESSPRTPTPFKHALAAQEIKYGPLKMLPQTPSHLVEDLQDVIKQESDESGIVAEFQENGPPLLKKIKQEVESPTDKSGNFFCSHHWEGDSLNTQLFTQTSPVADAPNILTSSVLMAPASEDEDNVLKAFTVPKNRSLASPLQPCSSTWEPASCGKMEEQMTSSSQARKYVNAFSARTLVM
Nuclear receptor subfamily 1 group I member 3 (Homo sapiens), sequence (Q14994 whole entry, looked up, the tested form may be a part): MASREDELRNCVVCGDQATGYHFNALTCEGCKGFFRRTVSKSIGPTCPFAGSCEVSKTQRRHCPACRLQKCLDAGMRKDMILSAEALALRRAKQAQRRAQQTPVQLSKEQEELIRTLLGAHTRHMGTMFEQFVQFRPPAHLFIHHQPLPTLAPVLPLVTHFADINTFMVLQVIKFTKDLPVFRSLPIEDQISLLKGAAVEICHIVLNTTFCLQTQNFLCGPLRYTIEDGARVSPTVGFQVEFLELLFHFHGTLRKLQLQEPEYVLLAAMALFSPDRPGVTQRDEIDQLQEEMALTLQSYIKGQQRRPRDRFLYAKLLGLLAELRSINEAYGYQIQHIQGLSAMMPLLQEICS
Oxysterols receptor LXR-alpha (Homo sapiens), sequence (Q13133 whole entry, looked up): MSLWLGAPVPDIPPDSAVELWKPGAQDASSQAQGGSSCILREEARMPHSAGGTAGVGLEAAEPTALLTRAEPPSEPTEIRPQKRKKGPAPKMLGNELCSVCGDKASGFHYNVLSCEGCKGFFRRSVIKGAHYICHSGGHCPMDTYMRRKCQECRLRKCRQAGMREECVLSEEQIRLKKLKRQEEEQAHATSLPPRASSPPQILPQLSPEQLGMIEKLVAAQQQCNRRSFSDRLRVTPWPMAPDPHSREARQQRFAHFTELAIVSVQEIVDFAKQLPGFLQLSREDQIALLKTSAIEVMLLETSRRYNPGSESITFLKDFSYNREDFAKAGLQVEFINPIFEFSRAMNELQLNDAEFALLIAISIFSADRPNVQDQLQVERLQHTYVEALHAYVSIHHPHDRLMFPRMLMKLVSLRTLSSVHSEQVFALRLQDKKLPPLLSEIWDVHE
X-box-binding protein 1 (Homo sapiens), sequence (P17861 whole entry, looked up): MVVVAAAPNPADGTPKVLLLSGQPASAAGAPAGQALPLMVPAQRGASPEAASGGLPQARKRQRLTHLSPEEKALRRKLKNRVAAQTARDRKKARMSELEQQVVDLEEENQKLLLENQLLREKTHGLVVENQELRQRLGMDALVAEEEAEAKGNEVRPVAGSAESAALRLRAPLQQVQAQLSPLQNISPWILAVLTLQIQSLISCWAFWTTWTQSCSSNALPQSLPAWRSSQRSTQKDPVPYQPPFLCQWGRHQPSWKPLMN
Glucocorticoid receptor (Homo sapiens), sequence (P04150 whole entry, looked up, the tested form may be a part): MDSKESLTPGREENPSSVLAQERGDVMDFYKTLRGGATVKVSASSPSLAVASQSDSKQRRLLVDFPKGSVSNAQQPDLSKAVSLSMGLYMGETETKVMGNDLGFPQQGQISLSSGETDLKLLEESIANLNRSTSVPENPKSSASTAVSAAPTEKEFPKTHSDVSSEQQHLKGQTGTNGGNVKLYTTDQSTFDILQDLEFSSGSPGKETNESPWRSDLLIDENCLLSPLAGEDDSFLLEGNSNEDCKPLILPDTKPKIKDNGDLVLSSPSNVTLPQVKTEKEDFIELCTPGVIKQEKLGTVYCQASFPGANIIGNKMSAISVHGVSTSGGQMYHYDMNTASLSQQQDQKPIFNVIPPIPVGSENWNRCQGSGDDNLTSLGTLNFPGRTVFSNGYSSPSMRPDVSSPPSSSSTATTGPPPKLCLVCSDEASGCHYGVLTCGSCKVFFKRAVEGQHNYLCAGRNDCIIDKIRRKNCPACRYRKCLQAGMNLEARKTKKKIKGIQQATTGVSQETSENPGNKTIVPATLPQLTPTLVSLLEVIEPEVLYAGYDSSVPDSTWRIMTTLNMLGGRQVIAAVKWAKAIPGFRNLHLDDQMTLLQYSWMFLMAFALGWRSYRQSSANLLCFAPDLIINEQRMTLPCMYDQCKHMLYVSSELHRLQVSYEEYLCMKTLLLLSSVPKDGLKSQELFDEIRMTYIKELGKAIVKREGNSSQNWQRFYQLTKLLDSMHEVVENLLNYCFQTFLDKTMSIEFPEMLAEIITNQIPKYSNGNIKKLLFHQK
Estrogen-related receptor gamma (Homo sapiens), sequence (P62508 whole entry, looked up, the tested form may be a part): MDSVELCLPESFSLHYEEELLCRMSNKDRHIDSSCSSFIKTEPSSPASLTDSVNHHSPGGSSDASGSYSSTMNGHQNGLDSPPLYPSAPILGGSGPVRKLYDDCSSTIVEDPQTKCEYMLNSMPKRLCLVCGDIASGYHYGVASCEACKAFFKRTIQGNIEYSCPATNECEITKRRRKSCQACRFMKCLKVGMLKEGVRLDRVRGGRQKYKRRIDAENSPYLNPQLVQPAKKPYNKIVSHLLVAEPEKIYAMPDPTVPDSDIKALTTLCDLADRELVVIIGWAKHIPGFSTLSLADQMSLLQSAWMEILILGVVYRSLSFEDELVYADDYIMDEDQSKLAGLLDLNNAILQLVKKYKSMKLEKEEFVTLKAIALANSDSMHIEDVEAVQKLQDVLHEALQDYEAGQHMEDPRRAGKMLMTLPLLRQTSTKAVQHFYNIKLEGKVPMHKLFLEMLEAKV
Oxysterols receptor LXR-beta (Homo sapiens), sequence (P55055 whole entry, looked up, the tested form may be a part): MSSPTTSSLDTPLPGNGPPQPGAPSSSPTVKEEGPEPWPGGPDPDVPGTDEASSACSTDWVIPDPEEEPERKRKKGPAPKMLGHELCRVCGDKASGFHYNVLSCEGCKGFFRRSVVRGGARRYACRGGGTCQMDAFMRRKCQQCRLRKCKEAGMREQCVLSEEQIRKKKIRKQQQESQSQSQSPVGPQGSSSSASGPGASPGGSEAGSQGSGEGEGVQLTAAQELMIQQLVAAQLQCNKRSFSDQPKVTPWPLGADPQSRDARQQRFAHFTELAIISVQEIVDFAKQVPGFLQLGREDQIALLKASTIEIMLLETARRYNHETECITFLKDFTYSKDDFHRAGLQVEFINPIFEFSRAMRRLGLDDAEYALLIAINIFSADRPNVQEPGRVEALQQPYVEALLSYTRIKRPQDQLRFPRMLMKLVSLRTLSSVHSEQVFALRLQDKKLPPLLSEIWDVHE
Bile acid receptor (Homo sapiens), sequence (Q96RI1 whole entry, looked up, the tested form may be a part): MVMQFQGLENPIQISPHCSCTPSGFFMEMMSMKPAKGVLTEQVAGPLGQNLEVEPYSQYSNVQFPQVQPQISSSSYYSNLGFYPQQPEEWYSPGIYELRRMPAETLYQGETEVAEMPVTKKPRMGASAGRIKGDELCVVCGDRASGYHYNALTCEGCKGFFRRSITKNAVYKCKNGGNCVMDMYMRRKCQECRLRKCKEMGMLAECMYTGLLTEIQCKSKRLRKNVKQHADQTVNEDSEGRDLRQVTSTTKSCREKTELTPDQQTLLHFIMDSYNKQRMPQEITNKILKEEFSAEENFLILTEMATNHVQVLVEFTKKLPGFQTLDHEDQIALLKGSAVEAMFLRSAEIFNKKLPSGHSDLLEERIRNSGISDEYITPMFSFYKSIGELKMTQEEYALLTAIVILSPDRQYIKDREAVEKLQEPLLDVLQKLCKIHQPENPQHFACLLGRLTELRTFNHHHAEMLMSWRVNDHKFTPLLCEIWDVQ
Nuclear receptor subfamily 4 group A member 2 (Homo sapiens), sequence (P43354 whole entry, looked up, the tested form may be a part): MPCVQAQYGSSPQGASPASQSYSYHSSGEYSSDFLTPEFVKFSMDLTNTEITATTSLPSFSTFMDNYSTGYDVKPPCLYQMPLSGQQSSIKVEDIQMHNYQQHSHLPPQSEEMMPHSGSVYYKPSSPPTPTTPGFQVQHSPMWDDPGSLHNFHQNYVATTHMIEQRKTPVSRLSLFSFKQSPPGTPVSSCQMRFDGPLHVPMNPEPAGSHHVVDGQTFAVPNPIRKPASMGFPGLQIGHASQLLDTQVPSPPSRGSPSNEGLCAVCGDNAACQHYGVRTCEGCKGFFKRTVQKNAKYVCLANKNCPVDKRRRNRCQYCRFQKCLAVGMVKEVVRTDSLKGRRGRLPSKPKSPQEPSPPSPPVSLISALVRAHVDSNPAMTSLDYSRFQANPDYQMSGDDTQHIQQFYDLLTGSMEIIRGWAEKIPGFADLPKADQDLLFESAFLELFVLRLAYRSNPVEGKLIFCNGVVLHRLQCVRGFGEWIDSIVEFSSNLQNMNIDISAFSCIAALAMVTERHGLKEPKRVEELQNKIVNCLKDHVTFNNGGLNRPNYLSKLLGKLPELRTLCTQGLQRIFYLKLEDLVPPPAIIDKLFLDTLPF

COc1cccc(C(=O)NN(C(=O)c2cc(C)cc(C)c2)C(C)(C)C)c1C
inactive: [2] | [3] | [4] | [5] | [6] | [7]
active: [1] 1.94 µM

Cc1ccn2nc(S(=O)(=O)Nc3c(F)cccc3F)nc2n1
inactive: [1] | [8] | [3] | [4] | [5] | [9] | [10] | [6] | [7]

CC(C)[C@H](C(=O)O[C@H](C#N)c1cccc(Oc2ccccc2)c1)c1ccc(Cl)cc1
inactive: [8] | [3] | [11] | [12] | [13] | [6] | [7]

CNc1cnn(-c2cccc(C(F)(F)F)c2)c(=O)c1Cl
inactive: [8] | [3] | [12] | [14] | [15] | [9] | [6] | [7]
active: [1] 13.6 µM

CN1COCN(Cc2cnc(Cl)s2)C1=N[N+](=O)[O-]
inactive: [1] | [3] | [14] | [5] | [15] | [9] | [13] | [10] | [6] | [7]

CON=C(C(=O)OC)c1ccccc1CON=C(C)c1cccc(C(F)(F)F)c1
active: [1] 11.1 µM
not listed: [2] | [4] | [5] | [14] | [16] | [17] | [18]
inactive: all other assays above

CC(C)N(C(=O)SCC(Cl)=C(Cl)Cl)C(C)C
active: [1] 29.1 µM | [15] 29.1 µM | [9] 20.1 µM
not listed: [2] | [4] | [5] | [11] | [14] | [18]
inactive: all other assays above

CCc1cnc(C2=NC(C)(C(C)C)C(=O)N2)c(C(=O)O)c1 (centres undefined)
inactive: [1] | [8] | [3] | [12] | [14] | [15] | [9] | [6] | [7]

CCOP(=S)(OCC)Oc1ccc2c(C)c(Cl)c(=O)oc2c1
not listed: [1] | [5] | [12] | [13] | [16] | [18]
inactive: all other assays above

C[Si](Cn1cncn1)(c1ccc(F)cc1)c1ccc(F)cc1
active: [1] 27.6 µM | [7] 73.7 µM
inactive: [3] | [12] | [15] | [9] | [13] | [10] | [17] | [6]

CC1(C(=O)Nc2ccc(O)c(Cl)c2Cl)CCCCC1
inactive: [8] | [3] | [4] | [9] | [13] | [17] | [6] | [7]
active: [1] 10.8 µM | [15] 50 µM

O=c1ccc(=O)[nH][nH]1
not listed: [4] | [5] | [8] | [14] | [16]
inactive: all other assays above

CCNc1nc(Cl)nc(NC(C)(C)C#N)n1
not listed: [1] | [2] | [4] | [5] | [16] | [18]
inactive: all other assays above

CCc1cccc(C)c1N(C(=O)CCl)C(C)COC (centres undefined)
active: [1] 9.18 µM
inactive: [8] | [3] | [11] | [4] | [10] | [6] | [7]

FC(F)C(F)(F)OCC(Cn1cncn1)c1ccc(Cl)cc1Cl (centres undefined)
inactive: [11] | [9] | [17] | [6]
active: [1] 37.3 µM | [3] 75.8 µM | [7] 39.5 µM

COc1cc(OC)nc(Sc2cccc(Cl)c2C(=O)O)n1
not listed: [5] | [11] | [12] | [13] | [16] | [18]
inactive: all other assays above

CCOP(=S)(OCC)Oc1cc(C)nc(C(C)C)n1
inactive: [8] | [3] | [12] | [14] | [15] | [9] | [17] | [6] | [7]

CCCSP(=O)(OCC)Oc1ccc(Br)cc1Cl (centres undefined)
active: [1] 6.6 µM | [3] 1.31 µM
inactive: [8] | [12] | [5] | [15] | [9] | [10] | [17] | [6] | [7]

Cc1nn(-c2cc(NS(C)(=O)=O)c(Cl)cc2Cl)c(=O)n1C(F)F
active: [1] 30.8 µM
not listed: [5] | [8] | [10] | [12] | [14] | [16] | [17]
inactive: all other assays above

CCOP(=O)(SC(C)CC)N1CCSC1=O (centres undefined)
inactive: [1] | [8] | [3] | [11] | [12] | [9] | [13] | [10] | [6] | [7]
